Assay [1] is described as follows: ATG_XTT_Cytotoxicity: Cytotoxicity Assessment in the Attagene TRANS-FACTORIAL HepG2 Assay (AID 2283584).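 For AC50: cells exposed to compound for 24 h before reading; active means loss of viability signal versus DMSO baseline.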 In a few lines: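 XTT readout of cell number in transfected HepG2 cells, 24 h post-dosing; DMSO serves as negative control and baseline, with activity taken as loss of viability signal.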
Assay [2] can be described thus: TOX21_p53_BLA_p2_viability: Viability Assessment in the Tox21 HCT-116 p53 Agonism Beta-lactamase Assay, Phase 2 (AID 2283591).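 Note: compound exposure lasted 16 h at 37 °C; actives lower the ATP signal meaning cytotoxicity.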 Put shortly: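 HCT-116 p53-bla cells (4000/well) rested 5 h at 37C, then received compounds in DMSO (217-fold dilution) for 16 h at 37C, 5% CO2. After the CCF4 read, CellTiter-Glo was added; ATP luminescence was read after 30 min at room temperature.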

Assay [3] concerns the target Cellular tumor antigen p53 (Homo sapiens) (UniProt P04637). The experiment in a line: TOX21_p53_BLA_p2_ratio: Tox21 HCT-116 p53 Agonism Beta-lactamase Assay, Ratio, Phase 2 (AID 2283592). Put shortly: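 In this cell-based reporter format, HCT116 cells were dosed with chemicals delivered from DMSO by 217-fold dilution and incubated 16 h at 37C. Emission at 460 and 530 nm after 2 h CCF4-AM loading provided the ratio, fitted upward versus DMSO.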

A short description of assay [4]: TOX21_p53_BLA_p3_viability: Viability Assessment in the Tox21 HCT-116 p53 Agonism Beta-lactamase Assay, Phase 3 (AID 2283593).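 Note: cells exposed to compound for 16 h before reading.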 In a few lines:
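HCT-116 cells (4000/well) rested 5 h at 37C, then got DMSO compounds by pin tool (217-fold dilution) for 16 h at 37C, 5% CO2. After the bla read, CellTiter-Glo was added and luminescence read at 30 min, room temperature.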

Assay [5] has as its target Cellular tumor antigen p53 (Homo sapiens) (UniProt P04637). In words: TOX21_p53_BLA_p3_ratio: Tox21 HCT-116 p53 Agonism Beta-lactamase Assay, Ratio, Phase 3 (AID 2283596). In a few lines:
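HCT116 p53-bla cells (4000/well) given compound in DMSO (217-fold dilution) after 5 h, incubated 16 h at 37C. CCF4-AM substrate 2 h at room temperature; 460/530 nm emission ratio, gain fitted against DMSO.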

Assay [6] can be described thus: TOX21_p53_BLA_p4_viability: Viability Assessment in the Tox21 HCT-116 p53 Agonism Beta-lactamase Assay, Phase 4 (AID 2283597).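 Note: hits lower the luminescence signal meaning cytotoxicity.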 In a few lines: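 We seeded HCT116 p53 reporter cells at 4000/well and waited 5 h. We then added compounds in DMSO at a 217-fold dilution and incubated for 16 h. Viability was read as CellTiter-Glo luminescence after 30 min at RT.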
The target of assay [7] is Cellular tumor antigen p53 (Homo sapiens) (UniProt P04637). In words: TOX21_p53_BLA_p5_ratio: Tox21 HCT-116 p53 Agonism Beta-lactamase Assay, Ratio, Phase 5 (AID 2283599). In a few lines: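 HCT-116 cells carrying a p53-inducible beta-lactamase reporter were seeded at 4000 cells/well and dosed after 5 h with compound in DMSO (217-fold dilution). After 16 h at 37C, CCF4-AM substrate was added for 2 h, and the 460/530 nm emission ratio was scored as gain-of-signal versus DMSO.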

Assay [8] shares this target. The experiment in a line: TOX21_p53_BLA_p4_ratio: Tox21 HCT-116 p53 Agonism Beta-lactamase Assay, Ratio, Phase 4 (AID 2283601). In a few lines: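 HCT116 cells carrying an inducible beta-lactamase reporter were plated at 4000 cells/well, rested 5 h, then exposed to compounds in DMSO (217-fold dilution) for 16 h at 37C. CCF4-AM substrate was loaded 2 h at room temperature; 460/530 nm emission ratio scored gain-of-signal versus DMSO.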

Assay [9] can be described thus: TOX21_p53_BLA_p5_viability: Viability Assessment in the Tox21 HCT-116 p53 Agonism Beta-lactamase Assay, Phase 5 (AID 2283600). Put shortly:
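Compounds, pinned from DMSO at 217-fold dilution, were left on the cells for 16 h. The viability endpoint was ATP content measured by CellTiter-Glo luminescence, where falling signal reflects cytotoxicity.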

Values joined by “and” are separate entries in the source; they are usually repeats but may differ in a detail not shown here. Identical values can stand only once. Inconclusive results are not listed. Where a structure was tested more than once in an assay, its records may differ in their call. Active and inactive are the calls of the source. Rule for the calls: active = hit-call score of the fitted dose curve at least 0.9, where 1 is the maximum; inconclusive = response in the unintended direction; inactive = score below 0.9.

Chain of Cellular tumor antigen p53 (Homo sapiens) (P04637 whole entry, looked up): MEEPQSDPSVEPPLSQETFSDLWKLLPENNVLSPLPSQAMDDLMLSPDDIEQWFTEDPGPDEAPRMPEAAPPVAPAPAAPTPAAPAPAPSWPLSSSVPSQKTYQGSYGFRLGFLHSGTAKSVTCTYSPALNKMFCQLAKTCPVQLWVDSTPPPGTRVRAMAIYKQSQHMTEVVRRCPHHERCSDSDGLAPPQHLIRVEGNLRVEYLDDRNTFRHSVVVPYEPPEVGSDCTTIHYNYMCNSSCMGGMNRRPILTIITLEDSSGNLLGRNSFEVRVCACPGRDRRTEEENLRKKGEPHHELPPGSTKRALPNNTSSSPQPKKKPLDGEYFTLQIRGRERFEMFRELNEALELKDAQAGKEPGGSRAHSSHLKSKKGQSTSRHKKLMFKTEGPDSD

In the case of `O=[N+]([O-])C1(Br)COCOC1`, the outcome in assay [1], in assay [2], in assay [3], in [4], in assay [5] and in [6] was inactive. For the same molecule, the result in assay [7] and in [8] was inactive.
With `Nc1ccc(N=Nc2ccccc2)c(N)n1`, the molecule was called inactive in assay [1], in assay [2], in assay [3], in assay [6], in assay [7] and in [9]. Besides, in assay [8], the outcome was inactive. The AC50 (commonly the midpoint of the concentration-response curve, whichever way the signal moves) in assay [3] is 85.6 µM (active) and 25.8 µM (active); in assay [5], 87.8 µM (active) and 85.8 µM (active) and 43.2 µM (active); in [7] it was 83.5 µM (active) and 85.4 µM (active).
`CC/C=C\CCOC(=O)CCCCC`: the outcome in [1], in [2], in assay [3], in [4], in assay [5] and in assay [7] was inactive. In addition, the result in [8] was inactive.
As for `CCCCCCCCCCC=CC#N`, the outcome in assay [1], in assay [2], in [3], in assay [4], in [6] and in assay [7] was inactive. For the same molecule, the molecule was called inactive in assay [9] and in [8].
On to `Cc1c(C)c([N+](=O)[O-])c(C(C)(C)C)c([N+](=O)[O-])c1C`, for which the molecule was called inactive in [1], in [2], in assay [3], in assay [4], in assay [6] and in [7].
With `CC1OC1C1CCC2(C)OC2C1` (stereo not drawn), the outcome in assay [1], in [2], in assay [3], in assay [4], in [5] and in [6] was inactive. Further, the result in [7] and in assay [8] was inactive.
For the molecule `Nc1nc2ccccc2[nH]1`, the call in [1], in [2], in assay [3], in assay [4], in [5] and in assay [6] was inactive. Besides, the outcome in [7], in assay [9] and in assay [8] was inactive.
Regarding `Cc1cc(O)c(Cl)c(C)c1Cl`, the outcome in assay [1] was inactive. In addition, the AC50 in assay [2] was 57 µM (active); in [3], 73.9 µM (active); in assay [4], 57.8 µM (active); in assay [5], 85 µM (active); in assay [6] it was 61.7 µM (active); in assay [7] it was 77.1 µM (active). The AC50 was 70.1 µM (active) in assay [9] and 74.9 µM (active) in [8].
For the molecule `N=c1ccn2c(n1)O[C@H]1[C@H](O)[C@@H](CO)O[C@H]12`, the outcome in assay [1], in assay [2], in assay [4] and in assay [6] was inactive. The concentration at half-maximal activity (AC50) in assay [3] was 1 µM (active) and 2.41 µM (active); in [5], 2.17 µM (active) and 3.17 µM (active); in assay [7], 2.67 µM (active) and 729 nM (active); in assay [8], 1.27 µM (active) and 1.19 µM (active).
Regarding `CC(C)(c1cc(Br)c(OCCO)c(Br)c1)c1cc(Br)c(OCCO)c(Br)c1`, the half-maximal activity concentration (AC50) is 23.3 µM (active) in assay [1]; 37.3 µM (active) in assay [2]; 10.8 µM (active) in assay [3]; 55 µM (active) in [4]; 19.9 µM (active) in assay [5]; 53.1 µM (active) in assay [6]. Moreover, the half-maximal activity concentration (AC50) was 40.1 µM (active) in [7], 60.1 µM (active) in [9] and 50.1 µM (active) in assay [8].
Regarding `CCC(CO)CO`, the molecule was called inactive in assay [1], in assay [2], in assay [3], in assay [4], in assay [5] and in [6]. Besides, the result in assay [7] and in assay [8] was inactive.
With `CCCNC(=O)NS(=O)(=O)c1ccc(Cl)cc1`, the molecule was called inactive in assay [1], in assay [2], in assay [3], in assay [4], in assay [6] and in assay [7]. Moreover, the outcome in [9] and in [8] was inactive.
`CCCC(=O)OCc1ccccc1`: the molecule was classed as inactive in [1], in assay [2], in assay [3], in [4], in assay [5] and in assay [9]. The result in [8] was inactive.
Take `COc1ccc(C(Cl)=C(c2ccc(OC)cc2)c2ccc(OC)cc2)cc1`: the call in [1], in assay [2], in assay [3], in assay [4], in assay [5] and in assay [6] was inactive. Besides, the outcome in [7] and in [8] was inactive.
On to `CC(=O)Nc1nnc(S(N)(=O)=O)s1`, for which the molecule was called inactive in assay [1], in [2], in assay [3], in [4], in [5] and in [6]. The result in assay [7] and in assay [8] was inactive.
`O=C1CCCCCN1SSN1CCCCCC1=O`: the result in assay [1], in assay [2], in assay [4], in assay [5], in [6] and in assay [9] was inactive. In addition, in assay [8], the outcome was inactive. In [3], the AC50 is 86.6 µM (active).
Regarding `O=C(Oc1ccccc1)c1ccc2ccccc2c1O`, the molecule was classed as inactive in assay [1], in assay [2], in assay [3], in assay [4], in assay [5] and in [6]. The outcome in [7] and in assay [8] was inactive.
For `COC(=O)C1=C(C)NC(C)=C(C(=O)OCC(C)C)C1c1ccccc1[N+](=O)[O-]` (stereo not drawn), the molecule was classed as inactive in assay [1], in assay [2], in assay [4], in assay [5], in [6] and in [7]. For the same molecule, the result in assay [9] was inactive. For the same molecule, the AC50 in assay [3] was 18.4 µM (active); in assay [5] it was 23 µM (active); in assay [7] it was 20.6 µM (active); in assay [8], 33.2 µM (active) and 18.9 µM (active).
On to `O=c1cc[nH]c(=S)[nH]1`, for which the molecule was classed as inactive in assay [1], in assay [2], in [3], in assay [4], in assay [5] and in [6]. Moreover, the outcome in [7], in assay [9] and in [8] was inactive.
For the molecule `CN1C(=O)N(C)C(O)C1O` (stereo not drawn), the molecule was called inactive in assay [1], in assay [2], in assay [3], in [4], in assay [5] and in [6]. Further, the outcome in assay [7], in [9] and in assay [8] was inactive.
For the molecule `O=C(Nc1ccccc1)c1ccccc1O`, the molecule was classed as inactive in assay [1], in assay [2], in assay [4], in assay [6], in assay [7] and in assay [9]. Moreover, the result in assay [8] was inactive. Also, the AC50 in assay [3] was 57 µM (active).
With `Nc1ccc(-c2ccc(F)cc2)cc1`, the result in [1], in assay [2], in [3], in [4], in [5] and in [6] was inactive. In addition, the result in [7] and in assay [8] was inactive.
On to `COC=O`, for which, in assay [1], the result was inactive.
Same read-out and setting: in the case of `CC(=O)OCc1ccco1` it was “inactive”.
Take `CC(C)=CCC/C(C)=C\C#N`: the molecule was called inactive in assay [1], in assay [2], in assay [3], in [4], in assay [5] and in [7]. Moreover, the result in assay [9] and in assay [8] was inactive.
Consider `CCCCCC(C)O` (stereo not drawn), for which, in assay [1], the result was inactive.
As for `Cc1oncc1C(=O)Nc1ccc(C(F)(F)F)cc1`, the molecule was called inactive in assay [1], in assay [2], in assay [3], in assay [4], in [5] and in [6]. In addition, the outcome in [7] and in assay [9] was inactive.
Regarding `CCCCCCOc1cc(C)c(O)c(C)c1C`, the outcome in [1], in assay [2], in assay [3] and in assay [7] was inactive. For the same molecule, the AC50 was 46.1 µM (active) in assay [6] and 82.5 µM (active) in [8].
As to `Cc1ccc([N+](=O)[O-])cc1S(=O)(=O)O`, the outcome in [1], in [2], in [3], in [5], in assay [9] and in [8] was inactive.
